Data from PubChem BioAssay AID1159580 (chemical genetic matrix, 2015).
The whole screen tested about 5,500 compounds, of which about 2,000 (36%) were called active. Inconclusive results (about 18%) are left out. Cut-off read from the data, not from the text of the source: active = normalized growth mostly below about 0.91 (no sharp cut-off); inconclusive = no clear call, values can overlap the other calls; inactive = mostly above about 0.92. The list shows a part of the results.

Test: chemical genetic growth profiling, strain panel (AID 1159580);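 note: tested at 20 µM; growth read once vehicle control cultures reached saturation at 30 °C; 1 = growth at the plate median or of vehicle wells; lower values mean less growth of the strain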
Conditions: growth OD
[1] = S. cerevisiae deletion strains, locus YAL013W, strain DEP1, hits give low values
[2] = S. cerevisiae deletion strains, locus YDL101C, strain DUN1, hits give low values
[3] = S. cerevisiae deletion strains, locus YDR150W, strain NUM1, hits give low values
[4] = S. cerevisiae deletion strains, locus YGR078C, strain PAC10, hits give low values
[5] = S. cerevisiae deletion strains, locus YHR030C, strain SLT2, hits give low values
[6] = S. cerevisiae deletion strains, locus YPL241C, strain CIN2, hits give low values
[7] = S. cerevisiae deletion strains, locus YAR019C, strain CDC15, hits give low values
[8] = S. cerevisiae deletion strains, locus YBL105C, strain PKC1, hits give low values
[9] = S. cerevisiae deletion strains, locus YBR135W, strain CKS1, hits give low values
[10] = S. cerevisiae deletion strains, locus YBR136W, strain MEC1, hits give low values
[11] = S. cerevisiae deletion strains, locus YBR160W, strain CDC28, hits give low values
[12] = S. cerevisiae deletion strains, locus YDL017W, strain CDC7, hits give low values
[13] = S. cerevisiae deletion strains, locus YDL028C, strain MPS1, hits give low values
[14] = S. cerevisiae deletion strains, locus YDL108W, strain KIN28, hits give low values
[15] = S. cerevisiae deletion strains, locus YDL132W, strain cdc53, hits give low values
[16] = S. cerevisiae deletion strains, locus YDL214C, strain PRR2, hits give low values
[17] = S. cerevisiae deletion strains, locus YDR052C, strain DBF4, hits give low values
[18] = S. cerevisiae deletion strains, locus YDR054C, strain cdc34, hits give low values
[19] = S. cerevisiae deletion strains, locus YDR226W, strain ADK1, hits give low values
[20] = S. cerevisiae deletion strains, locus YDR477W, strain SNF1, hits give low values
[21] = S. cerevisiae deletion strains, locus YER123W, strain YCK3, hits give low values
[22] = S. cerevisiae deletion strains, locus YER133W, strain GLC7, hits give low values
[23] = S. cerevisiae deletion strains, locus YFL009W, strain cdc4, hits give low values
[24] = S. cerevisiae deletion strains, locus YFL029C, strain CAK1, hits give low values
[25] = S. cerevisiae deletion strains, locus YFR003C, strain YPI1, hits give low values
[26] = S. cerevisiae deletion strains, locus YFR019W, strain FAB1, hits give low values
[27] = S. cerevisiae deletion strains, locus YFR028C, strain CDC14, hits give low values
[28] = S. cerevisiae deletion strains, locus YGR040W, strain KSS1, hits give low values
[29] = S. cerevisiae deletion strains, locus YGR052W, strain FMP48, hits give low values
[30] = S. cerevisiae deletion strains, locus YGR092W, strain DBF2, hits give low values
[31] = S. cerevisiae deletion strains, locus YHR079C, strain IRE1, hits give low values
[32] = S. cerevisiae deletion strains, locus YHR082C, strain KSP1, hits give low values
[33] = S. cerevisiae deletion strains, locus YHR205W, strain SCH9, hits give low values
[34] = S. cerevisiae deletion strains, locus YIL147C, strain SLN1, hits give low values
[35] = S. cerevisiae deletion strains, locus YJL095W, strain BCK1, hits give low values
[36] = S. cerevisiae deletion strains, locus YJL128C, strain PBS2, hits give low values
[37] = S. cerevisiae deletion strains, locus YJL157C, strain FAR1, hits give low values
[38] = S. cerevisiae deletion strains, locus YJR016C, strain ILV3, hits give low values
[39] = S. cerevisiae deletion strains, locus YJR066W, strain TOR1 (second series), hits give low values
[40] = S. cerevisiae deletion strains, locus YJR066W, strain TOR1, hits give low values
[41] = S. cerevisiae deletion strains, locus YKL048C, strain ELM1, hits give low values
[42] = S. cerevisiae deletion strains, locus YKL067W, strain YNK1, hits give low values
[43] = S. cerevisiae deletion strains, locus YKL101W, strain HSL1, hits give low values
[44] = S. cerevisiae deletion strains, locus YKL193C, strain SDS22, hits give low values
[45] = S. cerevisiae deletion strains, locus YKL203C, strain TOR2, hits give low values
[46] = S. cerevisiae deletion strains, locus YLR113W, strain HOG1, hits give low values
[47] = S. cerevisiae deletion strains, locus YLR133W, strain CKI1, hits give low values
[48] = S. cerevisiae deletion strains, locus YLR403W, strain SFP1, hits give low values
[49] = S. cerevisiae deletion strains, locus YML070W, strain DAK1, hits give low values
[50] = S. cerevisiae deletion strains, locus YMR001C, strain CDC5, hits give low values
[51] = S. cerevisiae deletion strains, locus YMR205C, strain PFK2 (second series), hits give low values
[52] = S. cerevisiae deletion strains, locus YMR277W, strain FCP1, hits give low values
[53] = S. cerevisiae deletion strains, locus YNL006W, strain LST8, hits give low values
[54] = S. cerevisiae deletion strains, locus YNL020C, strain ARK1, hits give low values
[55] = S. cerevisiae deletion strains, locus YNL161W, strain CBK1, hits give low values
[56] = S. cerevisiae deletion strains, locus YNL183C, strain NPR1, hits give low values
[57] = S. cerevisiae deletion strains, locus YNL207W, strain RIO2, hits give low values
[58] = S. cerevisiae deletion strains, locus YNL222W, strain SSU72, hits give low values
[59] = S. cerevisiae deletion strains, locus YNL307C, strain MCK1 (second series), hits give low values
[60] = S. cerevisiae deletion strains, locus YOL078W, strain AVO1, hits give low values
[61] = S. cerevisiae deletion strains, locus YOL136C, strain PFK27, hits give low values
[62] = S. cerevisiae deletion strains, locus YOR061W, strain CKA2, hits give low values
[63] = S. cerevisiae deletion strains, locus YOR119C, strain RIO1, hits give low values
[64] = S. cerevisiae deletion strains, locus YOR231W, strain MKK1, hits give low values
[65] = S. cerevisiae deletion strains, locus YOR329C, strain SCD5, hits give low values
[66] = S. cerevisiae deletion strains, locus YPL031C, strain PHO85, hits give low values
[67] = S. cerevisiae deletion strains, locus YPL153C, strain RAD53, hits give low values
[68] = S. cerevisiae deletion strains, locus YPL204W, strain HRR25, hits give low values
[69] = S. cerevisiae deletion strains, locus YPL209C, strain IPL1, hits give low values
[70] = S. cerevisiae deletion strains, locus YPL256C, strain CLN2, hits give low values
[71] = S. cerevisiae deletion strains, locus YPR025C, strain CCL1, hits give low values
[72] = S. cerevisiae deletion strains, locus YPR106W, strain ISR1, hits give low values
[73] = S. cerevisiae deletion strains, locus YPR111W, strain DBF20, hits give low values
[74] = S. cerevisiae deletion strains, strain NNK1, hits give low values
[75] = S. cerevisiae deletion strains, strain TSCII, hits give low values

Measured: normalized growth

Cn1c(=O)c(-c2ccccc2)c(O)c2ccccc21
active: [1] 0.868 | S. cerevisiae deletion strains, locus YBR229C, strain ROT2, hits give low values 0.887 | [2] 0.636 | [4] 0.871 | [5] 0.533 | S. cerevisiae deletion strains, locus YJL187C, strain SWE1, hits give low values 0.826 | S. cerevisiae deletion strains, locus YJR043C, strain POL32, hits give low values 0.842 | S. cerevisiae deletion strains, locus YJR075W, strain HOC1, hits give low values 0.881 | S. cerevisiae deletion strains, locus YLR039C, strain RIC1, hits give low values 0.75 | S. cerevisiae deletion strains, locus YLR058C, strain SHM2 (second series), hits give low values 0.926 | S. cerevisiae deletion strains, locus YLR085C, strain ARP6, hits give low values 0.438 | S. cerevisiae deletion strains, locus YLR262C, strain YPT6, hits give low values 0.81 | S. cerevisiae deletion strains, locus YMR219W, strain ESC1, hits give low values 0.945 | S. cerevisiae deletion strains, locus YMR263W, strain SAP30, hits give low values 0.898 | S. cerevisiae deletion strains, locus YNL153C, strain GIM3, hits give low values 0.878 | S. cerevisiae deletion strains, locus YNL322C, strain KRE1, hits give low values 0.932 | S. cerevisiae deletion strains, locus YNR030W, strain Alg12, hits give low values 0.837 | [6] 0.816 | S. cerevisiae deletion strains, locus YPR135W, strain CTF4, hits give low values 0.442 | S. cerevisiae strains, strain wild type, hits give low values 0.9
inactive: [3] 0.825 | S. cerevisiae deletion strains, locus YEL061C, strain CIN8, hits give low values 0.921 | S. cerevisiae deletion strains, locus YGR229C, strain SMI1, hits give low values 0.953 | S. cerevisiae deletion strains, locus YHR087W, strain rtc3, hits give low values 0.99 | S. cerevisiae deletion strains, locus YKL190W, strain CNB1, hits give low values 0.942 | S. cerevisiae deletion strains, locus YML094W, strain GIM5, hits give low values 0.968 | S. cerevisiae deletion strains, locus YMR307W, strain GAS1, hits give low values 0.767 | S. cerevisiae deletion strains, locus YNL298W, strain CLA4 (second series), hits give low values 0.84 | S. cerevisiae deletion strains, locus YOL006C, strain TOP1, hits give low values 0.881 | S. cerevisiae deletion strains, locus YPL055C, strain LGE1, hits give low values 0.907

O=c1c(-c2ccccc2)c(O)c2cccc3c4c(n1c23)CCCC4
inactive: [7] 0.935 | [8] 0.939 | [9] 0.926 | [10] 0.934 | [11] 0.958 | [12] 0.94 | [13] 0.944 | [2] 0.973 | [14] 0.924 | [15] 0.939 | [17] 0.957 | [19] 0.94 | [23] 0.929 | [24] 0.934 | [25] 0.952 | [27] 0.927 | [34] 0.917 | [36] 0.906 | [38] 0.926 | [44] 0.934 | [50] 0.935 | [52] 0.933 | [53] 0.932 | [55] 0.944 | [57] 0.95 | [58] 0.939 | [60] 0.927 | [65] 0.948 | [69] 0.944 | [71] 0.952 | [72] 0.93 | [73] 0.94 | [75] 0.918
active: [16] 0.39 | [18] 0.823 | [20] 0.342 | [21] 0.304 | [22] 0.459 | [26] 0.233 | [28] 0.439 | [29] 0.266 | [30] 0.172 | [5] 0.139 | [31] 0.182 | [32] 0.186 | [33] 0.314 | [35] 0.272 | [37] 0.243 | [39] 0.336 | [40] 0.26 | [41] 0.485 | [42] 0.414 | [43] 0.323 | [45] 0.283 | [46] 0.26 | [47] 0.376 | [48] 0.263 | [49] 0.318 | [51] 0.56 | [54] 0.282 | [56] 0.278 | [59] 0.167 | [61] 0.195 | [62] 0.249 | [63] 0.382 | [64] 0.25 | [66] 0.246 | [67] 0.305 | [68] 0.273 | [70] 0.228 | [74] 0.732

O=c1c(-c2ccccc2)c(O)c2cccc3c4ccccc4n1c23
active: [7] 0.117 | [8] 0.121 | [9] 0.13 | [10] 0.148 | [11] 0.215 | [12] 0.154 | [13] 0.142 | [2] 0.226 | [14] 0.247 | [15] 0.167 | [16] 0.0962 | [17] 0.344 | [18] 0.128 | [19] 0.523 | [20] 0.134 | [21] 0.113 | [22] 0.105 | [23] 0.14 | [24] 0.115 | [25] 0.12 | [26] 0.118 | [27] 0.145 | [28] 0.124 | [29] 0.13 | [30] 0.11 | [5] 0.149 | [31] 0.143 | [32] 0.157 | [33] 0.0087 | [34] 0.123 | [35] 0.141 | [36] 0.133 | [37] 0.0913 | [38] 0.168 | [39] 0.131 | [40] 0.135 | [41] 0.122 | [42] 0.0882 | [43] 0.113 | [44] 0.139 | [45] 0.146 | [46] 0.185 | [47] 0.106 | [48] 0.00673 | [49] 0.0964 | [50] 0.119 | [51] 0.1 | [52] 0.165 | [53] 0.11 | [54] 0.115 | [55] 0.133 | [56] 0.161 | [57] 0.131 | [58] 0.11 | [59] 0.118 | [60] 0.123 | [61] 0.106 | [62] 0.0936 | [63] 0.146 | [64] 0.122 | [65] 0.12 | [66] 0.124 | [67] 0.109 | [68] 0.126 | [69] 0.129 | [70] 0.15 | [71] 0.149 | [72] 0.141 | [73] 0.147 | [74] 0.114 | [75] 0.112

Cn1c(=O)c2[nH]c(-c3ccccc3)nc2n(C)c1=O
inactive: [1] 0.995 | S. cerevisiae deletion strains, locus YAL040C, strain CLN3, hits give low values 0.984 | S. cerevisiae deletion strains, locus YCL061C, strain MRC1 (second series), hits give low values 0.983 | [3] 0.975 | S. cerevisiae deletion strains, locus YDR363W, strain ESC2, hits give low values 1.01 | S. cerevisiae deletion strains, locus YER002W, strain NOP16, hits give low values 0.97 | [4] 1 | S. cerevisiae deletion strains, locus YNL175C, strain NOP13, hits give low values 0.986 | S. cerevisiae deletion strains, locus YNL197C, strain WHI3, hits give low values 0.99 | S. cerevisiae deletion strains, locus YNL224C, strain SQS1, hits give low values 0.992 | S. cerevisiae deletion strains, locus YOR083W, strain WHI5 (second series), hits give low values 1 | [6] 0.992
